Compounds with a hit are over-represented: about 2.6% of the library has one in this group of screens.
PHOSPHO1 inh: PubChem AID 1565 | inhibition, % at 13.3 µM | recombinant PHOSPHO1, absorbance phosphatase assay | hit rate 1.1% among 290,000 | Phosphoethanolamine/phosphocholine phosphatase (Homo sapiens), Q8TCT1; in the data active = inhibition above about 60%
Target sequence (Q8TCT1 whole entry, looked up): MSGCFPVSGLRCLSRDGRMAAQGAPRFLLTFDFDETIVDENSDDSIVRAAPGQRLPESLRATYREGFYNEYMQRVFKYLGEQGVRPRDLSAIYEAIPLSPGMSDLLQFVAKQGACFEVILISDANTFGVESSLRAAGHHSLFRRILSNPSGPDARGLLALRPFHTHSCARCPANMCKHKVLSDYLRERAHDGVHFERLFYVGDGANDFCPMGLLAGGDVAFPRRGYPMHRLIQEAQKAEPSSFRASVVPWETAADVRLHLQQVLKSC
PABP FP inh: PABP poly(A) RNA binding inhibitors, primary screen, biochemical, fluorescence polarization, uHTS. hit rate 1% among 290,000. inhibition, % at 35 µM. Polyadenylate-binding protein 1 (Homo sapiens), P11940;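 note: calls also rest on retests at 20 µM and on dose response follow-up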
MLLE-PAM2 inh: inhibitors of PABP1 MLLE–PAM2 peptide binding, primary screen, biochemical, fluorescence polarization, FITC-PAM2, GST-MLLE. Polyadenylate-binding protein 1 (Homo sapiens), P11940. inhibition, % at 20 µM. hit rate 0.36% among 360,000. AID 588489, 2011; in the data active = inhibition above about 35%, passing the limit was not always enough;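 note: plate controls were DMSO wells with GST-MLLE for no effect and wells lacking GST-MLLE protein for full effect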
eIF4H inh: human eIF4H binding inhibitors, primary screen, translation initiation inhibitor project, biochemical, uHTS, fluorescence polarization; Eukaryotic translation initiation factor 4H (Homo sapiens), Q15056; eIF4H fluorescence polarization binding assay; inhibition, % at 35 µM; hit rate 0.94% among 290,000;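 note: calls also rest on retests at 20 µM and on dose response follow-up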
CRFR2-BP antag: antagonists of CRF-BP/CRF-R2 complex, primary screen, cell-based, HEK293, calcium dye fluorescence, uHTS | hit rate 0.59% among 350,000 | CRF-induced calcium fluorescence | inhibition, % at 11.8 µM;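 active = inhibition of the ligand-induced calcium signal above about 50% at the single tested concentration, limit read from the data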
* hit, by the source's call; . = no result shown; + = active, no number. Unless noted, the rule behind the calls is not given here.

SMILES	PHOSPHO1 inh	PABP FP inh	MLLE-PAM2 inh	eIF4H inh	CRFR2-BP antag
O=C(OCc1cc(=O)n2c(n1)sc1ccccc12)c1ccc2c(=O)n3c(nc2c1)CCC3	35	52*	-34	75*	16
CC1(C(=O)NS(=O)(=O)c2ccc(F)cc2F)CCN1C(=O)Cc1cccc2ccccc12 (centres undefined)	.	.	-6	.	.
CCC(C)(C)n1nnnc1C(C(C)C)N(Cc1ccco1)Cc1cc2cc3c(cc2[nH]c1=O)OCO3 (centres undefined)	23	59*	36	87	-11
CC(=O)OCc1cc(-c2nn(C)c(=O)c3ccccc23)ccc1C	-3	-5	-2	1	9
COc1ccc(Nc2nc(-c3sc(NC(C)=O)nc3C)cs2)cc1	73*	12	.	3	.
COc1ccc(C(=O)Nc2ccccc2C(=O)Nc2ccncc2)cc1	63*	-4	-8	-14	7
Cn1c(=O)c2c(nc(N/N=C/c3cccnc3)n2Cc2ccc(F)cc2)n(C)c1=O	3	-2	-17	-6	-2
Cc1nc(C(F)(F)F)ccc1C(=O)N1CCC1(C)C(=O)NS(=O)(=O)c1ccc(C(C)(C)C)cc1 (centres undefined)	.	.	-6	.	.
Cc1nc2sc(C(c3ccco3)N3CCN(c4ccc(F)cc4)CC3)c(O)n2n1 (centres undefined)	-112	-1	-7	6	5
COC(=O)c1cc(=O)nc(NN=Cc2ccc(OC)cc2)s1	.	.	-91	.	.
COc1ccccc1CNC(=O)C(=O)NCC1OCCCN1S(=O)(=O)c1cccs1 (centres undefined)	43	6	-9	20	-5
Cc1ccccc1C(N)=O	.	.	-1	.	-2
COc1cc(Br)cc2cc(C(=O)N3CCCCC3C)c(=O)oc12 (centres undefined)	-32	7	2	4	-42
COc1cccc(CN2CCN(C(=O)[C@H]3O[C@@H](n4cnc5c(N)ncnc54)[C@H](O)[C@@H]3O)CC2=O)c1	.	.	12	.	.
N#CC1=C2N=C(N)c3c(sc4c3CCCCC4)N2C2=C(C(=O)CCC2)C1c1ccccc1 (centres undefined)	70*	30	-11	50	-42
O=S(=O)(c1ccccc1)n1cc(-c2cccc3nccn23)c2ccccc21	.	.	-4	.	.
C/C(=N\Nc1ccc([N+](=O)[O-])cc1)c1cc2ccccc2o1	-39	11	-136	57*	-59
CCOC(=O)Cc1c(C)nc(N)[nH]c1=O	32	-2	17	-2	7
Cc1[nH]c2ccccc2c1C(=O)C(=O)N1CCN(C)CC1	68*	3	1	5	-2
COc1ccc(C(O)c2nc(-c3ccccc3)cs2)cc1 (centres undefined)	.	.	-1	.	.
CCOC(=O)c1c(-c2cc(OC)c(OC)c(OC)c2)csc1N	.	.	22	.	9
CCCCOc1[nH]c2nc(-c3ccco3)n(Cc3ccco3)c(=N)c2c1C#N	7	118*	95	127*	-74
COc1ccccc1N1C(=O)c2ccccc2NC1c1ccncc1 (centres undefined)	14	-4	0	-2	5
Cc1ccc2nc(CSc3nnc(Nc4ccccc4F)s3)cc(=O)n2c1	2	+	-8	70*	8
O=C(O)c1ccc2c(c1)CCCN2	-4	63*	18	52*	-7
SMILES	PHOSPHO1 inh	PABP FP inh	MLLE-PAM2 inh	eIF4H inh	CRFR2-BP antag
CC(NC(=O)c1ccccc1Cl)C(=O)O (centres undefined)	2	14	-5	8	1
O=C(C1CCN(S(=O)(=O)c2cccc3nsnc23)CC1)N1CCCc2ccccc21	60*	-5	-2	5	4
CCOC(=O)c1sc2ccc(S(=O)(=O)N3CC(C)CC(C)C3)cc2c1N (centres undefined)	-3	-9	24	-4	-10
O=C1c2ccccc2-c2onc3c(N4CCN(CCO)CC4)cc(N4CCN(C(=O)c5ccco5)CC4)c1c23	18	72*	-76	83*	13
CCN1C(=O)/C(=C2/C(=O)N3c4c(cc(OC(C)=O)cc42)C(C)=CC3(C)C)SC1=S	2	-4	19	3	-8
C=CCc1c(C)nc(SC)nc1Nc1ccc(C(C)=O)cc1	74*	-12	-15	-2	19
Cc1c(C(=O)NN)nn(-c2ccc(Cl)cc2)c(=O)c1C#N	28	11	-2	3	82*
CC(=O)[C@@H]1[C@@H](C(=O)c2ccc(F)cc2)[C@]2(C(=O)Nc3ccccc32)[C@H]2C=Cc3cc(F)ccc3N12	15	6	13	4	8
Cc1oc(-c2ccc(Cl)cc2)nc1CSCC(=O)NC1CCN(Cc2ccccc2)CC1	18	.	0	.	-24
CC(C)CNC(=O)c1ccc(-c2ccc(F)c(F)c2)c2ccoc12	.	.	9	.	.
COc1ccc(CCNC(=O)c2cccn2C)cc1	10	-4	12	-14	55*
COc1ccc(NC(=O)C2CCCC2)cc1S(=O)(=O)N1CCOCC1	.	.	2	.	-3
CC(C)(C)c1ccc(-c2nnc(SCC(=O)O)n2N)cc1	75*	-7	-130	-4	2
O=C(CSc1ncccc1-c1nc2ccccc2[nH]1)N1CCCCC1	89*	2	-27	0	2
c1cncc(-c2nn3c(Cn4cnc5ccccc54)nnc3s2)c1	69*	4	22	-3	-31
CCOc1ccccc1-n1nnnc1SCC(=O)Nc1cc(C)on1	62*	-12	-8	2	17
Oc1ccccc1N=N/C(=N/Nc1ccccc1O)c1ccccc1	.	.	-29	.	-21
CCOC(=O)c1ccc(N2CSC3=C(C#N)C(c4ccc(OC)cc4OC)CC(=O)N3C2)cc1 (centres undefined)	90*	7	-106	-10	-1
CC1CC(C)CN(C(=O)Cc2c(C(=O)O)[nH]c3ccc(Cl)cc23)C1 (centres undefined)	-27	12	7	-1	2
Cc1c(Cl)cccc1NC(=O)CNC(=O)c1ccccc1F	-1	66*	5	2.4*	19
CC(=O)OCC(C)n1[nH]c2ccccc2c1=O (centres undefined)	.	.	18	.	.
COCCNC(=O)C1(C)CCN(C(=O)c2sc(-c3ccccc3)nc2C)C1 (centres undefined)	.	.	-1	.	.
Cc1cc(/C=C\c2nc(O)c([N+](=O)[O-])c(=O)[nH]2)c(C)n1-c1ccccc1	11	-7	-12	62*	-29
Cc1nn(C(=O)c2c(-c3ccccc3)noc2C)c(C)c1N=Nc1cc(C(F)(F)F)cc(C(F)(F)F)c1	15	11	-1	-8	53*
Cc1cc(C)n(NC(=S)NC2CCCCC2)c(=O)c1C#N	21	-3	45*	-2	20
SMILES	PHOSPHO1 inh	PABP FP inh	MLLE-PAM2 inh	eIF4H inh	CRFR2-BP antag
CC(=O)c1cccc(NC(=O)COC(=O)C2=COCCO2)c1	68*	-5	11	0	3
N=c1c(C(=O)NCc2ccccc2)cc2c(=O)n3ccccc3nc2n1Cc1ccco1	20	52*	4	84*	24
Cc1ccccc1C(=O)Nc1sc(C)c(C)c1C(=O)c1ccccc1	-86	-7	32	-8	10
COc1ccc(C(=O)COC(=O)c2c(-c3ccccc3)noc2C)c(OC)c1	.	.	-4	.	13
CN(C)c1cccc(C(=O)OCC(=O)Nc2ccccc2Sc2ccccc2)c1	-3	-14	10	-5	62*
O=C(NCc1ccncc1)c1ccc(Cn2cc(C(F)(F)F)ccc2=O)cc1	60*	-9	-19	3	-11
CCOC(=O)C1(C)CCN1C(=O)c1ccc2c(c1)CCO2 (centres undefined)	.	.	7	.	.

Source: PubChem BioAssay
